Test results reported in PubChem BioAssay (NCATS).
Records with an inconclusive call do not appear. Unmarked numbers belong to inactive results. Activity calls are given as the source filed them. Calls follow the shape of the dose curve; as a rule, active = well fitted inhibition curve with a large enough effect; inconclusive = small, poorly fitted or top-dose-only effect, or effect the other way; inactive = flat fitted curve, though single readings scatter. Where a SMILES comes first, the peptide text is derived from it. [ ]: non-standard residue; d: D form. pGlu = O=C1CC[C@@H](C(=O)O)N1; Thz = O=C(O)[C@@H]1CSCN1

target: ATP-dependent 6-phosphofructokinase (Trypanosoma brucei brucei) (UniProt O15648); test: qHTS Assay to Find Inhibitors of T. brucei phosphofructokinase: hit validation (AID 492961);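 also: luminescence reports ADP formed as PFK phosphorylates fructose-6-phosphate with ATP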; conditions: T. brucei PFK, ADP-Glo luminescence; series mostly up to 51.4 µM; activity change, negative = inhibition: at the top concentration
Sequence (O15648 whole entry, looked up): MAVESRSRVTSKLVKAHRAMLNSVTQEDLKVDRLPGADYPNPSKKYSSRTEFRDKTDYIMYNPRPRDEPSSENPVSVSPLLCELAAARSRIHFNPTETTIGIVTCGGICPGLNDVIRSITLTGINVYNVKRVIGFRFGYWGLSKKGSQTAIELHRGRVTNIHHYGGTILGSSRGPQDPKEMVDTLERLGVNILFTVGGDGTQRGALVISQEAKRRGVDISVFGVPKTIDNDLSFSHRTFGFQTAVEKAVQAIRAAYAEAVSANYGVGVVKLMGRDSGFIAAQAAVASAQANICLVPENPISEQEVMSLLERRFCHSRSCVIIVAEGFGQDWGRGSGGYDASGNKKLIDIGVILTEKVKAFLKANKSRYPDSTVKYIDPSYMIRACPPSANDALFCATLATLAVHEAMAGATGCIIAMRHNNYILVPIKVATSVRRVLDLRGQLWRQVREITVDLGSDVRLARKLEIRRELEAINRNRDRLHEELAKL
How it was run: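 Reaction: 0.1 M triethanolamine pH 8.0, 5 mM MgCl2, F6P 0.5 mM, ATP 0.1 mM, PFK 1.25 nM, 45 min RT. Read-out: ADP-Glo luminescence. Analysis: concentration-response fits, classed by r2 and efficacy.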
% is scaled to controls: 0 for no effect and ±100 for the full control effect.

Row | SMILES | activity change, negative = inhibition | outcome
1 | O=C1CN(/N=C/c2ccc(-c3ccc([N+](=O)[O-])cc3)o2)C(=O)N1 | 4.81% | –
2 | CCCSc1ccc2nc(NC(=O)OC)[nH]c2c1 | 1.37% [at 24.3 µM] | –
3 | NC(=O)C(c1ccccc1)(c1ccccc1)[C@@H]1CCN(CCc2ccc3c(c2)CCO3)C1 | -4.95% | –
4 | CC(C(=O)O)c1ccc2c(c1)[nH]c1ccc(Cl)cc12 (stereo not drawn) | 8.91% | –
5 | C=C(Nc1ccc(OCC)cc1)Nc1ccc(OCC)cc1 | – | inactive
6 | CCOC(=O)c1ccccc1O | -3.11% | –
7 | O=C(CCN1CCN(CCO)CC1)N1c2ccccc2Sc2ccc(C(F)(F)F)cc21 | 4.2% | –
8 | Cc1nc2ccccc2n1Cc1ccc(Cl)cc1 | 0.365% | –
9 | CCCCCCOc1ccccc1C(N)=O | -2.4% | –
10 | Cc1c(Nc2ncccc2C(=O)O)cccc1C(F)(F)F | 10% [at 24.3 µM] | –
11 | Nc1cc(-c2ccncc2)c[nH]c1=O | 0.773% | –
12 | C=CCN1C(=O)C(CC(C)C)NC1=S (stereo not drawn) | – | inactive
13 | COc1ccc(-c2cc(=S)ss2)cc1 | 0% | –
14 | CCCCCCCCCCCCCCCCCC(=O)O | 11.5% | –
15 | Cc1ccc(C(=O)c2ccc(CC(=O)O)n2C)cc1 | -4.2% [at 24.3 µM] | –
16 | CC1(C)S[C@@H]2[C@H](NC(=O)[C@H](NC(=O)N3CCN(S(C)(=O)=O)C3=O)c3ccccc3)C(=O)N2[C@H]1C(=O)O | -4.57% | –
17 | Cc1cc(O)c2ccccc2c1O | 3.72% | –
18 | O=C(Nc1ccc(C(=O)O)c(O)c1)c1ccccc1 | -4.09% | –
19 | CCCCC[C@H](O)/C=C/[C@@H]1[C@@H](C/C=C\CCCC(=O)O)[C@@H](O)C[C@H]1O | -2.95% | –

Row | SMILES | activity change, negative = inhibition | outcome
20 | c1ccc2sc(SSc3nc4ccccc4s3)nc2c1 | -13.3% | –
21 | O=C(OCc1ccccc1)c1ccccc1 | 0% | –
22 | O=C(O)Cc1ccc(-c2ccccc2)cc1 | -5.59% [at 24.3 µM] | –
23 | CN1[C@@H]2CC[C@H]1CC(OC(c1ccccc1)c1ccccc1)C2 (stereo partly drawn) | – | inactive
24 | Cc1[nH]cnc1CN1CCc2c(c3ccccc3n2C)C1=O | -7.07% | –
25 | Cc1ccc(O)c(-n2nc3ccccc3n2)c1 | -7.09% | –
26 | Nc1ccc(C(=O)O)c(O)c1 | 7.89% | –
27 | Nc1c(CC(=O)O)cccc1C(=O)c1ccc(Br)cc1 | 1.76% | –
28 | CCCCCCCCCCCCCCCC(=O)OC(C)C | 0.827% | –
29 | C=CCCCCCCCCC(=O)O | -4.77% | –
30 | O=C1CC[C@@H](C(=O)N2CSC[C@H]2C(=O)O)N1 ([pGlu]-[Thz]-OH) | -1.91% | –
31 | O=C(/C=C/c1ccccc1)NCCO | -9.31% | –
32 | COc1cc2c3cc1Oc1cc(ccc1O)C[C@@H]1c4c(cc(OC)c(O)c4Oc4ccc(cc4)C[C@@H]3N(C)CC2)CC[N+]1(C)C | 6.55% | –
33 | O=C(O)COc1ccc(C(=O)c2cccs2)c(Cl)c1Cl | – | inactive
34 | O=C1CN(/N=C/c2ccc([N+](=O)[O-])o2)C(=O)N1 | 8.55% | –
35 | CCCCCCCCCCCC(=O)[O][Sn]([CH2]CCC)([CH2]CCC)[O]C(=O)CCCCCCCCCCC | 15.8% | –
36 | CCCOC(=O)c1ccc(O)cc1 | 1.19% | –
37 | CCCC(=O)OC[C@@H](OC(=O)CCC)[C@@H](OC(=O)CCC)[C@H](Cn1c2nc(=O)[nH]c(=O)c-2nc2cc(C)c(C)cc21)OC(=O)CCC | -4.19% | –
38 | C[S+](CC[C@H](N)C(=O)O)C[C@H]1O[C@@H](n2cnc3c(N)ncnc32)[C@H](O)[C@@H]1O (stereo partly drawn) | -10.9% | –
